Screening data from PubChem.
HCMV inh: qHTS Assay for inhibitors of the human cytomegalovirus (HCMV) | HFF cells, HCMV-luciferase reporter, 72 h; active compounds read low | activity change, negative = inhibition, % at 57.5 µM | hit rate 4.5% among 410,000; in the data active = activity change below about -60%; inconclusive = no clear call, values can overlap the other calls; inactive = above about -39%
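Steps: HFFs plated, 16 h 37C; compounds added; HCMV-luciferase added to MOI 1 PFU/cell; 72 h 37C; OneGlo reagent, 5 min room temperature; luminescence read, normalized to controls.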
Sm TGR inh: qHTS Assay for the Inhibitors of Schistosoma Mansoni Peroxiredoxins; Schistosoma mansoni thioredoxin glutathione reductase (TGR), Q962Y6; purified TGR, DTNB reduction, TNB absorbance 405 nm; Potency, µM (doses to about 114 µM), inactives show at the highest dose activity change, negative = inhibition, most hits filed as inhibitors; hit rate 3% among 360,000; AID 485364, 2010; note: potency is the fitted concentration of half-maximal effect; nearly all actives have a fitted effect of over 60% in size
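Kinetic colorimetric format: TGR-catalysed, NADPH-driven DTNB reduction monitored via TNB absorbance. Enzyme dispensed at 20 nM; compound exposure 15 min at room temperature before reaction start.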
FMDV antiviral: High Throughput Screening for Foot and Mouth Disease Virus Antivirals. FMDV antiviral cell-based qHTS. Potency, µM (highest dose often 57.9 µM), without a hit: top-dose activity change, negative = inhibition, most hits filed as inhibitors. hit rate 1.2% among 410,000. AID 1159524, 2015; calls by dose curve; tested in HEK293T cells; note: read-out not given here; potency is the fitted concentration of half-maximal effect; nearly all actives have a fitted effect of over 45% in size
HCV inhibitor: qHTS Assay for Inhibitors of Hepatitis C Virus (HCV). Huh7.5.1 HCVcc-Cre infection, luciferase reporter, 44 h. Potency, µM (doses to about 41.8 µM), without a hit: top-dose activity change, negative = inhibition, most hits filed as inhibitors. hit rate 3.4% among 340,000. AID 651820, 2012; note: potency is the fitted concentration of half-maximal effect
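Luciferase read-out (15 sec integration) after a 15 min room-temperature substrate step quantifies HCVcc-Cre infection. Cells, 1,000 per well, had compound added 4 h post-plating, then virus at ~0.5 moi, and were cultured 44 h.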
Vaccinia Venus: qHTS for Stage-Specific Inhibitors of Vaccinia Orthopoxvirus: Venus Reporter Primary qHTS. hit rate 0.46% among 330,000. Potency, µM (series often up to 36.5 µM), for the others: at the highest dose activity change, negative = inhibition, most hits filed as inhibitors. Vaccinia virus Venus reporter expression, fluorescence; calls by dose curve; tested in A549 cells; note: potency is the fitted concentration of half-maximal effect; nearly all actives have a fitted effect of over 30% in size
VACV mCherry inh: qHTS for Stage-Specific Inhibitors of Vaccinia Orthopoxvirus: mCherry Reporter Primary qHTS | Vaccinia virus mCherry reporter infection, fluorescence | Potency, µM (highest dose often 36.5 µM), inactives show at the top dose activity change, negative = inhibition, usual class: inhibitors | hit rate 0.63% among 310,000; calls by dose curve; tested in A549 cells; note: potency is the fitted concentration of half-maximal effect; nearly all actives have a fitted effect of over 35% in size
The depositor's hits bear a star; i = inactive; ? = inconclusive; . = no result given; ! = not confirmed by another sample; [ ] = another dose, or the depositor's remark. Shown are actives, neighbours in structure and some others; about 9.3% of the full set was active somewhere. Unless noted, calls come from the whole dose curve; as a rule, active = well fitted curve in the direction sought with a large enough effect; inconclusive = small, poorly fitted or top-dose-only effect, or another doubt; inactive = no such curve, though single readings can be large; an effect the other way counts as inactive or inconclusive. % is set by controls: 0 for no effect and ±100 for the full control effect.

SMILES	HCMV inh	Sm TGR inh	FMDV antiviral	HCV inhibitor	Vaccinia Venus	VACV mCherry inh
CN(C1=C(N2CCCCC2)C(=O)c2ccccc2C1=O)c1ccccc1	-20	?	.	13µM*	-8%	-14%
CCOC(=O)C1CCN(C(=O)CSc2ccccc2)CC1	31	-33%	5%	7%	.	.
COc1cc(Cl)c(C)cc1NC(=O)CN(C)Cc1cccc(OC)c1OC	2	10%	0%	10µM*	.	.
COc1ccc(OCC(=O)Nc2ccc(S(=O)(=O)N3CCOCC3)cc2)cc1	5	5%	-11%	-10%	-13%	i
CC(=O)Oc1ccc2ccc3ccc(C(C)=O)cc3c2c1	3	.	6%	13µM*	-9%	?
O=C(/C=C/c1ccco1)Nc1cccnc1	7	.	39%	-5%	-11%	-5%
NC(=O)c1ccc(OCC(F)(F)C(F)(F)C(F)(F)C(F)(F)C(F)(F)C(F)F)cc1	32	33%	.	0%	-10%	-1%
Cc1ccc(NC(=S)Nc2cccnc2)c(S(=O)(=O)N2CCCCC2)c1	-75*	14µM*	-19%	11µM*	-4%	-2%
O=c1cc2ncc(-n3cc([N+](=O)[O-])cn3)cn2[nH]1	-7	1%	-12%	9%	-8%	0%
CC(C)n1cnc2c(NCc3ccc(S(N)(=O)=O)cc3)nc(NCc3ccc(S(N)(=O)=O)cc3)nc21	11	29%	-13%	22%	0%	-10%
CSc1nc2cc(S(=O)(=O)N3CCCCC3)ccc2s1	-36	16%	-6%	?	-2%	i
FC(F)Oc1ccc(NC(=S)Nn2cnnc2)cc1	73	-14%	-18%	5µM*	.	.
O=C(NC(=S)Nc1ccccc1[N+](=O)[O-])c1cncc(Br)c1	-16	20µM*	7%	-1%	.	.
COc1cc2c(cc1OC)CN(C(=O)c1cc(S(=O)(=O)N3CCOCC3)c(Cl)cc1Cl)CC2	.	0%	?	25µM*	-22%	-27%
CCC(=O)N1CCN(c2ccc(NC(=O)c3ccc([N+](=O)[O-])o3)cc2)CC1	-98*	28µM*	1%	?	?	?
O=C(CSc1nnc(-c2ccccc2)n1Cc1ccco1)Nc1ccc(S(=O)(=O)N2CCCC2)cc1	-16	-22%	-28%	14µM*	.	.
NC(COCc1ccccc1)c1csc(Nc2nncc3ccccc23)n1 (configuration not stated)	30	.	12%	.	-29%	-14%
CCNC(=O)c1ccc(-n2nc(C)cc2-c2ccccc2)cc1	25	-23%	0%	-23%	-12%	-22%
COc1ccc(Cl)cc1S(=O)(=O)NCc1ccc2c(c1)CCN2C(=O)c1cccc(C)c1	-87*	5%	19%	.	-8%[7.34 µM]	-14%[7.34 µM]
O=C(CCC(=O)Nc1ccccc1Cl)NNC(=S)Nc1ccccc1C(F)(F)F	-25	-9%	-9%	20%	-5%	i
O=C(OCc1cc([N+](=O)[O-])cc2c1OCOC2)c1ccccn1	-11	3%	-5%	-16%	.	.
CCN1C(=O)[C@H]2[C@@H](c3ccc(-c4ccc(OC)cc4)cc3)N3CCC[C@@]3(C(=O)OC)[C@H]2C1=O	-101*	?	-9%	?	-16%	i
CN(CC(=O)O)S(=O)(=O)c1ccc2[nH]c(=O)c(=O)[nH]c2c1	-3	-5%	-16%	8%	.	.
CCOc1ccc(NCc2cccn2-c2nnc(N3CCC(C(=O)NCC(C)c4ccccc4)CC3)s2)cc1 (configuration not stated)	-80*	6%	?	.	?	?
O=C1C(=O)N(CCCN2CCOCC2)C(c2ccc(F)cc2)/C1=C(/O)c1ccccc1 (configuration not stated)	24	?	-1%	23%	.	.
SMILES	HCMV inh	Sm TGR inh	FMDV antiviral	HCV inhibitor	Vaccinia Venus	VACV mCherry inh
O=C(C1CCN(S(=O)(=O)c2cccnc2)CC1)N1CCN(c2ccccc2Cl)CC1	-2	-12%	?	-5%	-18%	.
Oc1ccc(Cl)cc1-c1cc(-c2ccccc2Cl)[nH]n1	118	5%	38%	13µM*	.	.
Brc1ccc2nc(-c3ccccc3)c(Nc3ccc4c(c3)OCO4)n2c1	19	-15%	10%	.	-11%	-6%
COc1ccccc1N=Nc1[nH]c2ccc(C)cc2c1O	40	-22%	30%	2%	-3%	-13%
Cc1sc2nc(CSCC(=O)Nc3cc(F)ccc3F)[nH]c(=O)c2c1C	-2	-7%	-20%	-25%	.	.
Cc1nc(SCC(=O)NC(C)(C)C)c2c(-c3cccs3)csc2n1	?	0%	?	?	-9%	?
CCN(CC(=O)Nc1ccc(NC(C)=O)cc1)C(=O)c1oc2c(ccc3ccccc32)c1C	-74*	4%	-19%	-21%	-10%	-9%
O=C(CCn1c(=O)sc2ccccc21)Nc1cccnc1	16	50µM*	.	1%	-6%	i
O=C(CN1CCCCCC1)Nc1ccc(Cl)cn1	-12	40µM*	15%	0%	-5%	-8%
Cc1c(C(=O)N2CCCCC2)c(S(=O)(=O)NCc2ccc(F)cc2)c(C)n1C	-13	?	0%	13%	-11%	-21%
CCn1c(=O)n(CC)c2cc(N3CCCC3)c(NC(=O)c3ccc(OC)c(Br)c3)cc21	-21	?	0%	?	.	.
Cc1ccc(/C=N/NC(=O)c2ccco2)s1	39	0%	50%	15%	.	.
CCc1ccc(N2CC(C(=O)NNC(=O)c3ccc(F)cc3)CC2=O)cc1 (configuration not stated)	-10	-4%	9%	2%	0%	-8%
Cc1ccc(Cl)cc1NC(=O)C(Cc1ccccc1)NS(=O)(=O)c1cccc2nsnc12 (configuration not stated)	-32	-4%	11%	.	-16%	-9%
